Compound activity as filed in PubChem BioAssay.
Rows were chosen to be rich in hits. Some 21% of all compounds tested hit in one or more screens of this group.
Pf growth 96h: Primary qHTS for delayed death inhibitors of the malarial parasite plastid, 96 hour incubation; P. falciparum luciferase reporter growth, 96 h; Potency, µM (doses to about 28.7 µM), for inactives: at the highest dose activity change, negative = inhibition, hits mostly inhibitors; hit rate 6.9% among 320,000; active = well fitted inhibition curve with a large enough effect; inconclusive = small, poorly fitted or top-dose-only effect, or another doubt; inactive = no such curve, though single readings can be large or run the other way; note: potency is the fitted concentration of half-maximal effect; % is set by controls: 0 for no effect and ±100 for the full control effect
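Compounds incubated with erythrocytes infected by luciferase-expressing P. falciparum (2% hematocrit, 0.05% parasitemia final) for 96 hours, 37 C in 5% CO2. Growth inhibition scored as decreased luciferase luminescence.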
SARS PLP yeast: qHTS of Yeast-based Assay for SARS-CoV PLP; Potency, µM (highest dose often 32.9 µM), for the others: top-dose activity, positive = growth rescue, usual class: activators; S. cerevisiae expressing SARS-CoV PLpro, growth rescue; hit rate 0.19% among 330,000; note: potency is the fitted concentration of half-maximal effect; 0% is about no effect; nearly all actives have a fitted effect of over 55% in size
Pf growth 48h: Primary qHTS for delayed death inhibitors of the malarial parasite plastid, 48 hour incubation; P. falciparum luciferase growth in erythrocytes, 48 h; Potency, µM (doses to about 28.7 µM), for inactives: at the highest dose activity change, negative = inhibition, actives largely listed as inhibitors; hit rate 5.9% among 310,000; active = well fitted inhibition curve with a large enough effect; inconclusive = small, poorly fitted or top-dose-only effect, or another doubt; inactive = no such curve, though single readings can be large or run the other way; note: potency is the fitted concentration of half-maximal effect; % is set by controls: 0 for no effect and ±100 for the full control effect
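Parasite viability was followed by luminescence of a genomically integrated firefly luciferase. Cultures held 0.1% parasitemia at 2% hematocrit (final), incubated under 5% CO2 at 37 C.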
CHX counter: Cycloheximide Counterscreen for Small Molecule Inhibitors of Shiga Toxin. cell reporter, cycloheximide protein synthesis inhibition counterscreen. max response, %. hit rate 12% among 300,000; in the data active = max response mostly above about 13%, no sharp cut-off; inactive = mostly below about 14%; note: read at 38.3 µM for the half of the compounds with a filed dose; 0% is about no effect
Shiga inhibitor: A qHTS for Small Molecule Inhibitors of Shiga Toxin; Vero cells, Shiga toxin protein synthesis inhibition reporter; inhibition, % at 38.7 µM; hit rate 9.2% among 290,000; AID 2315, 2010; in the data active = inhibition mostly above about 28%, no sharp cut-off; inactive = mostly below about 43%; note: 0% is about no effect
NS1 function inh: qHTS Assay for Inhibitors of Influenza NS1 Protein Function; Potency, µM (titrated, usually from 46.1 µM), inactives show at the top dose activity, positive = more growth; hit rate 0.4% among 270,000; AID 2326, 2010; note: potency is the fitted concentration of half-maximal effect; actives are rising curves; nearly all actives have a fitted effect of over 50% in size
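OD600 was taken as the measure of yeast growth restored by compound in an NS1-expressing S. cerevisiae strain. Cells had been washed out of glucose medium and diluted 1:100 into galactose -URA medium, pH 6.0.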
The depositor's hits bear a star; ? = inconclusive; · = no result given; [ ] = dose if it differs, or a comment. Unless noted, calls come from the whole dose curve.

SMILES	Pf growth 96h	SARS PLP yeast	Pf growth 48h	CHX counter	Shiga inhibitor	NS1 function inh
Cc1ccc(N2C(=O)CSC2c2ccccn2)cc1Cl (stereo not given)	-3%	7%	?	25*	11	3%
Cc1sc(NC(=O)C2CSC3(C)CCC(=O)N23)nc1-c1ccccc1 (stereo not given)	?	6%	?	·	·	·
CCc1ccc(NC(=S)N2CCCC2)cc1	-18%	2%	111%	36*	78*	3%
O=C(CSc1nncs1)NCCCc1ccccc1	-21%	2%	40%	2	8	·
COc1ccc(NC(=O)CN(C)C(=O)c2cc(-c3ccc(OC)cc3)nc3ccccc23)cc1	?	-1%	9.3µM*	·	·	·
O=C(NCc1cnn(-c2ccc(F)cc2)c1)C1CCC(=O)N(C2CC2)C1 (stereo not given)	-15%	-4%	8%	13	-6	0%
COc1ccc(CCc2nnc(CCC(=O)NCc3cc(C(C)C)no3)o2)cc1	?	0%	15%	35*	80*	-5%
Cc1ccc(C)c(NC(=O)CN(C)C(=O)c2cccc(S(=O)(=O)N(C)C)c2)c1	-29%	0%	?	-1	-6	·
COC(=O)c1[nH]c2ccc(C)cc2c1NC(=O)CN1CCC(C)CC1	?	1%	-18%	-5	-19	0%
COc1ccc(C)cc1NC(=O)CN1CCN(S(=O)(=O)c2ccc(F)cc2)CC1	·	6%	?	-3	-3	-3%
CC(NC(=O)c1ccc([N+](=O)[O-])cc1Cl)C1CC2CCC1C2 (stereo not given)	?	-2%	-26%	14*	43	1%
O=C(CNC(=O)C1CCCCC1)NC1CCCCC1	?	5%	22%	-3	22	14%
COc1ccc(Oc2ccc(C(F)(F)F)cc2NC(=O)c2ccc(OC)cc2)cc1	?	-2%	?	-2	-9	-5%
O=C(NC1CCCC1)c1ccc(Br)c(S(=O)(=O)N2CCCCC2)c1	-5%	0%	2%	-6	57	-1%
CCOc1ccc(S(=O)(=O)N2CCC(C(=O)N3CCc4ccccc4C3)CC2)cc1	2.9µM*	-8%	?	-3	16	-19%
CCn1ncc(Br)c1C(=O)Nc1nccs1	·	2%	-15%	-3	15	1%
CCOc1ncnc2c1[nH]c1ccccc12	-6%	-7%	92%	15	35	-33%
Cc1ccc(NP(=O)(c2ccccc2)c2nc3ccccc3s2)cc1 (stereo not given)	26%	0%	-2%	31*	62*	·
COc1ccc(S(=O)(=O)N2CCN(c3ccccc3OC)CC2)cc1-c1noc(C)n1	·	·	·	8	-7	·
COc1ccccc1NS(=O)(=O)c1ccc(C(=O)N2CCCCCC2)cc1	·	-7%	·	·	·	·
Cc1ccc(C(=O)OCC(=O)NC2CCCCC2)s1	33%	-2%	62%	34*	95*	·
O=C(CCc1ccccc1)NC(=S)Nc1cccc(Br)c1	18%	7%	8%	0	25	23%
CC(CN(C)C)CN1c2ccccc2Sc2ccc(C(F)(F)F)cc21 (stereo not given)	?	·	15µM*	·	·	·
C=CCn1c(SCC(=O)Nc2ccc(O)cc2)nc2sc(CC)cc2c1=O	?	-2%	?	-4	6	15%
Nc1nc(Nc2cccc(F)c2)nc(NCCO)c1[N+](=O)[O-]	?	-1%	?	7	-2	4%
SMILES	Pf growth 96h	SARS PLP yeast	Pf growth 48h	CHX counter	Shiga inhibitor	NS1 function inh
CC(C)C(NC(=O)/C(=C/c1ccco1)NC(=O)c1ccc(Br)o1)C(=O)O (stereo not given)	48%	-1%	-2%	-1	-5	6%
O=C(NCc1ccc(OC(F)(F)F)cc1)C1CC(c2c(Cl)cccc2Cl)=NO1 (stereo not given)	36%	-2%	1.3µM*	-3	-3	1%
CCOC(=O)c1ccc(NC(=O)N2CCN(Cc3ccccc3)CC2)cc1	-6%	-1%	?	15*	7	-3%
O=C(NCCc1ccccc1)c1c[nH]c2c(F)cccc2c1=O	-2%	1%	26%	23*	29*	-11%
COC(=O)c1[nH]c2ccc(C)cc2c1NC(=O)C(C)N1CCN(C2CCCCC2)CC1 (stereo not given)	10µM*	3%	?	-7	-4	-10%
O=C(CS(=O)(=O)c1c[nH]c2ccccc12)N1CCc2ccccc21	47%	4%	60%	-2	9	-4%
Cc1cc(C)nc(Sc2ncnc3c2oc2ccccc23)n1	?	-7%	?	28	50*	4%
Cc1ccccc1CS(=O)(=O)c1cn(CC(=O)N2CCOCC2)c2ccccc12	-14%	-5%	-11%	9	-17	-3%
Cc1cc(SCC(=O)c2cc(C)n(C)c2C)nc2ccccc12	?	13%	53%	-4	-2	?
COc1ccc(CNC(=O)C(c2ccccc2F)N(C(=O)c2csnn2)C2CC2)cc1 (stereo not given)	?	-2%	-20%	3	19	5%
S=c1[nH]nc(CN2CCCCC2)n1Cc1ccccc1	2%	-1%	3.7µM*	-4	10	12%
COc1ccc(NC2CCCN(C(=O)CSc3ccncc3)C2)cc1 (stereo not given)	-9%	0%	-10%	2	8	8%
Cc1cc(=O)oc(C)c1C(=O)OCC(=O)c1ccccc1	4%	6%	27%	30*	34	-11%
COc1ccc(F)cc1C(=O)C1CCCN(Cc2c[nH]c3ccccc23)C1 (stereo not given)	13µM*	0%	?	-3	4	6%
O=C(c1cccnc1)n1nc(NCc2ccccc2)nc1NCc1ccccc1	172%	-1%	53%	-2	15	-42%
O=C(Nc1ccc2nc3n(c(=O)c2c1)CCCC3)c1cccc([N+](=O)[O-])c1	?	28%	11%	9	36	13%
COc1cccc(C(=O)N2CCC(n3nccc3NC(=O)C(OC)c3ccccc3)CC2)c1 (stereo not given)	-18%	-1%	?	-1	-6	-6%
CCc1cc2c(=O)c(-c3nc4ccccc4[nH]3)coc2c(CN2CCCCC2C)c1O (stereo not given)	0.74µM*	0%	1.5µM*	-2	-2	6%
COc1cc(/C=C(\C#N)C(=O)N2CCOCC2)ccc1OCc1ccccc1	-15%	0%	-3%	3	40	-5%
O=Nc1ccc(NOC(=O)c2ccccc2Br)cc1	-18%	-59%	-2%	85*	127*	-39%
O=C(c1cc2ccccc2oc1=O)N1CCOCC1	25%	0%	5%	39*	73*	?
